From PubChem BioAssay AID1159580 (chemical genetic matrix, 2015)
In all, about 5,500 compounds went through this assay and about 2,000 (36%) were called active. Inconclusive results (about 18%) are left out. Rule as the data show it: active = normalized growth mostly below about 0.91 (no sharp cut-off); inconclusive = no clear call, values can overlap the other calls; inactive = mostly above about 0.92. Some of the results follow.

Test: chemical genetic growth profiling, strain panel (AID 1159580);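 also: tested at 20 µM; growth read once vehicle control cultures reached saturation at 30 °C; 1 = growth at the plate median or of vehicle wells; lower values mean less growth of the strain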
Conditions: S. cerevisiae deletion strains, growth OD

Measured: normalized growth

C[N+]1(C)C[C@H](O)[C@H](C(=O)[O-])C1
inactive: locus YAL013W, strain DEP1, stronger effect = lower value 1.01 | locus YAL021C, strain ccr4, stronger effect = lower value 0.996 | locus YAL026C, strain drs2, stronger effect = lower value 1.03 | locus YAL030W, strain snc1, stronger effect = lower value 1.01 | locus YBL061C, strain skt5, stronger effect = lower value 1.01 | locus YBR009C, strain hhf1, stronger effect = lower value 1.05 | locus YBR021W, strain FUR4, stronger effect = lower value 1.01 | locus YBR023C, strain chs3, stronger effect = lower value 1.02 | locus YBR171W, strain sec66, stronger effect = lower value 1.03 | locus YBR229C, strain ROT2, stronger effect = lower value 1.01 | locus YBR231C, strain swc5, stronger effect = lower value 1.02 | locus YBR279W, strain paf1, stronger effect = lower value 1.01 | locus YCL011C, strain gbp2, stronger effect = lower value 1.02 | locus YCL016C, strain dcc1, stronger effect = lower value 1.02 | locus YCL029C, strain bik1, stronger effect = lower value 0.996 | locus YCL061C, strain MRC1, stronger effect = lower value 1.02 | locus YCL069W, strain vba3, stronger effect = lower value 1.01 | locus YCR088W, strain abp1, stronger effect = lower value 1.01 | locus YDL005C, strain med2, stronger effect = lower value 1.01 | locus YDL035C, strain GPR1, stronger effect = lower value 1.01 | locus YDL040C, strain nat1, stronger effect = lower value 1.01 | locus YDL074C, strain BRE1, stronger effect = lower value 1.02 | locus YDL101C, strain DUN1, stronger effect = lower value 1.02 | locus YDL134C, strain PPH21, stronger effect = lower value 1.01 | locus YDL185W, strain tfp1, stronger effect = lower value 0.995 | locus YDL192W, strain arf1, stronger effect = lower value 1 | locus YDR001C, strain nth1, stronger effect = lower value 1.01 | locus YDR069C, strain doa4, stronger effect = lower value 1.03 | locus YDR101C, strain arx1, stronger effect = lower value 0.988 | locus YDR137W, strain rgp1, stronger effect = lower value 1.01 | locus YDR150W, strain NUM1, stronger effect = lower value 1.01 | locus YDR159W, strain sac3, stronger effect = lower value 1.02 | locus YDR162C, strain NBP2, stronger effect = lower value 1.01 | locus YDR195W, strain ref2 1.03 | locus YDR297W, strain sur2, stronger effect = lower value 1.01 | locus YDR318W, strain mcm21, stronger effect = lower value 1.01 | locus YDR334W, strain swr1, stronger effect = lower value 1.02 | locus YDR335W, strain msn5, stronger effect = lower value 1.01 | locus YDR388W, stronger effect = lower value 1.01 | locus YDR392W, strain spt3, stronger effect = lower value 0.996 | locus YDR502C, strain sam2, stronger effect = lower value 0.994 | locus YEL003W, strain gim4, stronger effect = lower value 1.02 | locus YEL037C, strain rad23, stronger effect = lower value 1.01 | locus YEL061C, strain CIN8 (second series), stronger effect = lower value 1.01 | locus YEL061C, strain CIN8, stronger effect = lower value 1 | locus YER015W, strain faa2, stronger effect = lower value 1.01 | locus YER016W, strain bim1, stronger effect = lower value 1.01 | locus YER110C, stronger effect = lower value 0.992 | locus YER111C, strain swi4, stronger effect = lower value 1.02 | locus YER155C, strain BEM2 (second series), stronger effect = lower value 1.05 | locus YER155C, strain BEM2, stronger effect = lower value 1 | locus YER167W, strain BCK2, stronger effect = lower value 1.01 | locus YFR010W, strain ubp6, stronger effect = lower value 1.02 | locus YGL078C, strain dbp3, stronger effect = lower value 0.999 | locus YGL086W, strain mad1, stronger effect = lower value 0.968 | locus YGL167C, strain pmr1, stronger effect = lower value 1.02 | locus YGL173C, strain kem1, stronger effect = lower value 1.02 | locus YGL227W, strain vid30, stronger effect = lower value 1.01 | locus YGL240W, strain doc1, stronger effect = lower value 1.04 | locus YGL248W, strain PDE1, stronger effect = lower value 1.01 | locus YGL253W, strain hxk2, stronger effect = lower value 1.03 | locus YGR078C, strain PAC10, stronger effect = lower value 1.01 | locus YGR135W, strain pre9, stronger effect = lower value 1 | locus YGR229C, strain SMI1, stronger effect = lower value 1.01 | locus YGR252W, strain gcn5, stronger effect = lower value 0.992 | locus YHR013C, strain ard1, stronger effect = lower value 0.999 | locus YHR027C, strain rpn1, stronger effect = lower value 1.01 | locus YHR030C, strain SLT2, stronger effect = lower value 1.01 | locus YHR079C, strain IRE1 (second series), stronger effect = lower value 1 | locus YHR094C, strain hxt1, stronger effect = lower value 0.993 | locus YHR129C, strain ARP1, stronger effect = lower value 1.01 | locus YHR142W, strain chs7, stronger effect = lower value 0.98 | locus YHR200W, strain rpn10, stronger effect = lower value 0.995 | locus YIL066C, strain RNR3, stronger effect = lower value 1.01 | locus YIL073C, strain SPO22, stronger effect = lower value 1.1 | locus YIL125W, strain kgd1, stronger effect = lower value 0.996 | locus YIR030C, strain dcg1, stronger effect = lower value 0.995 | locus YJL092W, strain hpr5, stronger effect = lower value 1.01 | locus YJL095W, strain BCK1 (second series), stronger effect = lower value 1.01 | locus YJL095W, strain BCK1, stronger effect = lower value 1.01 | locus YJL115W, strain asf1, stronger effect = lower value 1.02 | locus YJL129C, strain trk1, stronger effect = lower value 1.01 | locus YJL134W, strain LCB3, stronger effect = lower value 1 | locus YJL154C, strain vps35, stronger effect = lower value 1.01 | locus YJL164C, strain tpk1, stronger effect = lower value 1.01 | locus YJL166W, strain qcr8, stronger effect = lower value 1.01 | locus YJL168C, strain set2, stronger effect = lower value 1 | locus YJL187C, strain SWE1 (second series), stronger effect = lower value 1.02 | locus YJL187C, strain SWE1, stronger effect = lower value 1.01
